Measured values published in PubChem BioAssay (EPA / NIEHS).
Records with an inconclusive call do not appear. Active and inactive are the calls of the source. Rule for the calls, unless noted: active = hit-call score of the fitted dose curve at least 0.9, where 1 is the maximum; inconclusive = response in the unintended direction; inactive = score below 0.9.

Assays:
AR (gene 367) = AR (gene 367) (UniProt P10275); experiment: ACEA_AR_antagonist_80hr: ACEA Biosciences xCELLigence Real-Time Cell Analysis on Androgen Receptor Antagonism for Proliferation (AID 2283787);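 note: 22Rv1 human prostate cancer cells with growth followed by electrical impedance; hits lower the impedance growth signal relative to DMSO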
Outline: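 Using 22Rv1 cells held in assay medium, we dosed compounds (100 uM maximum final, 1:4 serial, eight points, 0.5% DMSO at top) and recorded cell-electrode impedance; the 80 hr timepoint was analyzed against DMSO.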

[1] = biological target: Nucleoli Translocation, AR (gene 367) (UniProt P10275); experiment: UPITT_HCI_U2OS_AR_TIF2_Nucleoli_Antagonist: University of Pittsburgh U2OS Androgen Receptor-Transcriptional Intermediary Factor 2 (AR-TIF2) Antagonism High Content Imaging Assay for Nucleoli Translocation (AID 2283997)
Outline: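 An antagonist-mode imaging screen: engineered U2OS (AR-RFP, TIF2-GFP) exposed to 20 uM compound, 0.2% DMSO. Activity reflects nucleolar red fluorescence change relative to DHT baseline.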

[2] = biological target: Nucleoli Translocation, AR (gene 367) (UniProt P10275); experiment: UPITT_HCI_U2OS_AR_TIF2_Nucleoli_Agonist: University of Pittsburgh U2OS Androgen Receptor-Transcriptional Intermediary Factor 2 (AR-TIF2) Agonism High Content Imaging Assay for Nucleoli Translocation (AID 2283998)
Outline: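 Readout is red (AR-RFP) fluorescence localized to nucleoli, measured by high-content imaging and analysed for increase relative to DMSO. Compound series spanned 0.195 to 50 uM final in 0.5% DMSO.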

[3] = biological target: Ratio of Nucleoli Translocation and Cytoplasm, AR (gene 367) (UniProt P10275); experiment: UPITT_HCI_U2OS_AR_TIF2_Nucleoli_Cytoplasm_Ratio_Antagonist: University of Pittsburgh U2OS Androgen Receptor-Transcriptional Intermediary Factor 2 (AR-TIF2) Antagonism High Content Imaging Assay for Ratio of Nucleoli Translocation and Cytoplasm (AID 2283999);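 note: antagonists lower the DHT-driven ratio of nucleolar to cytoplasmic red signal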
Outline: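 Compounds were added to U2OS cells carrying red-fluorescent AR and green-fluorescent TIF2, first at 20 uM, with hits confirmed in triplicate and titrated from 0.195 to 50 uM. Nucleolar versus cytoplasmic AR-RFP fluorescence was then quantified by imaging, with analysis relative to DHT.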

[4] = biological target: Ratio of Nucleoli Translocation and Cytoplasm, AR (gene 367) (UniProt P10275); experiment: UPITT_HCI_U2OS_AR_TIF2_Nucleoli_Cytoplasm_Ratio_Agonist: University of Pittsburgh U2OS Androgen Receptor-Transcriptional Intermediary Factor 2 (AR-TIF2) Agonism High Content Imaging Assay for Ratio of Nucleoli Translocation and Cytoplasm (AID 2284000);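 note: hits raise the red nucleolar to cytoplasm ratio above vehicle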
Outline: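 Primary screen at 20 uM final (0.2% DMSO), then triplicate confirmation and dose-response from 0.195 to 50 uM final (0.5% DMSO). Cells: U2OS with AR-RFP and TIF2-GFP. Endpoint is the nucleoli/cytoplasm red-fluorescence ratio, gain-of-signal vs DMSO.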

[5] = CCTE_Shafer_MEA_dev_bursting_electrodes_number: CCTE's Neural Network Formation Assay for Number of Bursting Electrodes, Shafer Lab (AID 2284043)
Outline: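 Counted: electrodes with burst rate ≥1 per 2 min in each well. Cells: primary rat cortex, 1.5 x 10^5/well, on 16-electrode MEA wells. Exposure: DIV 0–12, compound renewed DIV 5 and 9. Recording days 5, 7, 9, 12; AUC vs DMSO baseline.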

[6] = CCTE_Shafer_MEA_acute_AB: CCTE's Alamar Blue Assay for Cytotoxicity in the Neural Acute Assay, Shafer Lab (AID 2284069);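 note: active compounds lower the viability signal compared with DMSO wells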
Outline: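 Read-out: resazurin fluorescence (ex 544, em 590 nm) after CTB reagent at 1:6 dilution in fresh media. Cells: primary rat cortical neuron networks, DIV 13 or 15, chemically exposed on MEA plates; DMSO as negative control/baseline.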

[7] = CCTE_Shafer_MEA_dev_AB: CCTE's Alamar Blue Assay for Cytotoxicity in the Neural Network Formation Assay, Shafer Lab (AID 2284083);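 note: resazurin reduction fluorescence as viability of cultured neurons; twelve days of exposure from plating with re-dosing on DIV 5 and 9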
Outline: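 Rat cortical primary cultures, 1.5 x 10^5 cells/well on MEA; continuous compound exposure over 12 days of network development, re-dosed with full medium change DIV 5 and 9. Alamar Blue fluorescence; loss of signal = cytotoxicity vs DMSO baseline.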

[8] = IUF_NPC1b_proliferation_BrdU_72hr: Leibniz Research Institute for Environmental Medicine (IUF) 72-hour Neural Progenitor Cell Bromodeoxyuridine (BrdU) Proliferation Assay (NPC1b) (AID 2284207; active = hit-call score of the fitted dose curve at least 0.9, where 1 is the maximum; inactive = score below 0.9)
Outline: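 Neural progenitor spheres of human fetal origin are treated for three days; BrdU added for the last 16 h is quantified by luminescence ELISA, with DMSO as baseline and EGF/FGF omission as positive control.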

[9] = IUF_NPC1a_proliferation_area_72hr: Leibniz Research Institute for Environmental Medicine (IUF) 72-hour Neural Progenitor Cell Proliferation Area Assay (NPC1a) (AID 2284208; active = hit-call score of the fitted dose curve at least 0.9, where 1 is the maximum; inactive = score below 0.9)
Outline: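 Spheres of 0.3 mm are plated singly in growth-factor medium and exposed from day 0. After three days at 37C and 5% CO2, sphere area is measured by phase contrast imaging, with activity referenced to DMSO.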

[10] = IUF_NPC1_viability_72hr: Viability Assessment at 72 hours in the Leibniz Research Institute for Environmental Medicine (IUF) Neural Progenitor Cell Proliferation Assay (NPC1) (AID 2284209; active = hit-call score of the fitted dose curve at least 0.9, where 1 is the maximum; inactive = score below 0.9)
Outline: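 Spheres of primary human neural progenitors were plated singly in proliferation medium and treated for 72 h. Mitochondrial reduction of resazurin was then measured by fluorescence and analysed against DMSO controls.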

[11] = CCTE_Mundy_HCI_hNP1_CellTiter: CCTE's Cell Titer-Glo 2 Assay in human neuroprogenitor cells for Viability, Mundy Lab (AID 2284241)
Outline: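 Measures ATP content in human neural progenitors derived from WA09 embryonic cells. Read-out at 26.5 hours after dosing, with DMSO serving as the negative control and baseline.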

[12] = IUF_NPC2c_oligodendrocyte_migration_120hr: Leibniz Research Institute for Environmental Medicine (IUF) 120-hour Neural Progenitor Cell Migration Assay for Oligodendrocyte Migration (NPC2c) (AID 2284297; active = hit-call score of the fitted dose curve at least 0.9, where 1 is the maximum; inactive = score below 0.9)
Outline: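 Read-out is the mean distance of O4-positive oligodendrocytes from the sphere core edge at 120 h, normalized to radial glia migration and fitted in the gain direction against DMSO. Spheres of primary human neural progenitors differentiated on laminin under continuous compound exposure.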

[13] = IUF_NPC2a_radial_glia_migration_120hr: Leibniz Research Institute for Environmental Medicine (IUF) 120-hour Neural Progenitor Cell Migration Assay for Radial Glia Migration (NPC2a) (AID 2284298; active = hit-call score of the fitted dose curve at least 0.9, where 1 is the maximum; inactive = score below 0.9)
Outline: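 Readout: distance in um from sphere core edge to migration-area edge, derived from Hoechst nuclei density with a threshold-defined polynomial boundary. Spheres: hNPC, GW 16-19, 0.3 mm, on PDL/laminin; exposure 5 days; DMSO is baseline.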

[14] = IUF_NPC2a_radial_glia_migration_72hr: Leibniz Research Institute for Environmental Medicine (IUF) 72-hour Neural Progenitor Cell Migration Assay for Radial Glia Migration (NPC2a) (AID 2284299; active = hit-call score of the fitted dose curve at least 0.9, where 1 is the maximum; inactive = score below 0.9)
Outline: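 Single 0.3 mm neurospheres were plated per well in N2 differentiation medium and exposed from the start of differentiation. After 72 hours, brightfield images were taken and radial glia migration from the sphere core edge was measured manually in four directions, averaged per well.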

[15] = IUF_NPC2b_neuronal_migration_120hr: Leibniz Research Institute for Environmental Medicine (IUF) 120-hour Neural Progenitor Cell Migration Assay for Neuron Migration (NPC2b) (AID 2284300; active = hit-call score of the fitted dose curve at least 0.9, where 1 is the maximum; inactive = score below 0.9)
Outline: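 Read-out is mean distance from sphere edge to each TUBB3-positive neuron at 120 h, expressed relative to radial glia migration distance and to DMSO baseline. Single 0.3 mm human NPC spheres differentiated on laminin under continuous compound exposure.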

[16] = IUF_NPC3_neuronal_differentiation_120hr: Leibniz Research Institute for Environmental Medicine (IUF) 120-hour Neuronal Differentiation Assay (NPC3) (AID 2284301; active = hit-call score of the fitted dose curve at least 0.9, where 1 is the maximum; inactive = score below 0.9)
Outline: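 Neuronal differentiation of primary human neural progenitors measured by high-content imaging: percent TUBB3+ of Hoechst+ nuclei within migrated area at 120 h, seven-point serial dilution plus solvent control, gain or loss relative to DMSO.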

[17] = IUF_NPC4_neurite_length_120hr: Leibniz Research Institute for Environmental Medicine (IUF) 120-hour Neuronal Morphology Assay for Neurite Length (NPC4) (AID 2284302; active = hit-call score of the fitted dose curve at least 0.9, where 1 is the maximum; inactive = score below 0.9)
Outline: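 Neurons from differentiating human fetal neural progenitor spheres are scored for average neurite length after five days of compound exposure. Fitting uses DMSO as negative control.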

[18] = IUF_NPC5_oligodendrocyte_differentiation_120hr: Leibniz Research Institute for Environmental Medicine (IUF) 120-hour Oligodendrocyte Differentiation Assay (NPC5) (AID 2284304);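 note: primary human fetal neural progenitor spheres plated to migrate and differentiate; share of O4-positive cells among Hoechst nuclei found by CNN image analysis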
Outline: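 Oligodendrocyte differentiation was scored after 120 h as the O4-positive share of Hoechst-stained nuclei across the neurosphere migration area, using a trained convolutional neural network on high-content fluorescence images. Human fetal neural progenitor spheres were dosed from day 0, normalised to DMSO.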

[19] = IUF_NPC4_neurite_area_120hr: Leibniz Research Institute for Environmental Medicine (IUF) 120-hour Neuronal Morphology Assay for Neurite Area (NPC4) (AID 2284305)
Outline: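 Endpoint at 120 h: automated imaging of TUBB3/Hoechst-stained differentiating human neural progenitor spheres, neurite area per neuron from skeletonization. DMSO solvent control, not above 0.1%, set the baseline; medium was half-replaced on day 3.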

Measured: outcome

Nucleoli Translocation, AR (gene 367), sequence (P10275 whole entry, looked up): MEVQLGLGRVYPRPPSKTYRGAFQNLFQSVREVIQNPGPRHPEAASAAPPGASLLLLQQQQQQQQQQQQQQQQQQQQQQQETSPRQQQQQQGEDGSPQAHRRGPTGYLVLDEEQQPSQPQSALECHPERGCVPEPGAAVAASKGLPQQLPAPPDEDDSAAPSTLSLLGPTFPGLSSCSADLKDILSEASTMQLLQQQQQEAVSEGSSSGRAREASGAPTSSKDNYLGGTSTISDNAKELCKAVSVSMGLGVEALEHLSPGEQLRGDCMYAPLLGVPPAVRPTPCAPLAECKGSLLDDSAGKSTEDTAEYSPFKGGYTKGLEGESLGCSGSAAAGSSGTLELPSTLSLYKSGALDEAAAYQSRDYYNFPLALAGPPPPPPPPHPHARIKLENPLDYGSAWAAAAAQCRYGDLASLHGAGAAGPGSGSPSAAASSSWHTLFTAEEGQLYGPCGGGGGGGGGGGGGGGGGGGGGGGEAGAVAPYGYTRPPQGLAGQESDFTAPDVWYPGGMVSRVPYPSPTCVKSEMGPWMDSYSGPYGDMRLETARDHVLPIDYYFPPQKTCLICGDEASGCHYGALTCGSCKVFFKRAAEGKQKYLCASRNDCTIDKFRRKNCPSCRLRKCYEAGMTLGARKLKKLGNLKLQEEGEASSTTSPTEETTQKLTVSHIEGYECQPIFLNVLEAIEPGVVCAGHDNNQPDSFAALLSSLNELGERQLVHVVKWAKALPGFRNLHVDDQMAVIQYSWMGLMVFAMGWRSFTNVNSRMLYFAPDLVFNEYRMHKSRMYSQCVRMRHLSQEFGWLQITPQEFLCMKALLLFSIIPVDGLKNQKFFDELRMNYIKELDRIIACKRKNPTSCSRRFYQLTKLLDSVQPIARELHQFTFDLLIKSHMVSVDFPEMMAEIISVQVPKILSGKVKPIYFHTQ
Ratio of Nucleoli Translocation and Cytoplasm, AR (gene 367), sequence (P10275 whole entry, looked up): as above
AR (gene 367), sequence (P10275 whole entry, looked up): as above

O=C(c1ccccc1)c1ccccc1O
inactive: AR (gene 367) | [1] | [2] | [3] | [4]

NC(N)=Nc1nc(CSCCC(N)=NS(N)(=O)=O)cs1
not listed: AR (gene 367) | [1] | [2] | [3] | [4]
inactive: all other assays above

CN(C)CCC(c1ccc(Cl)cc1)c1ccccn1 (stereo not given)
not listed: AR (gene 367) | [1] | [2] | [3] | [4]
inactive: all other assays above

Cc1cc(C)c(S(=O)(=O)O)cc1N=Nc1cc(S(=O)(=O)O)c2ccccc2c1O
inactive: AR (gene 367) | [1] | [2] | [3] | [4]
